The target in assay [1] is Retinoic acid receptor RXR-alpha (Homo sapiens) (UniProt P19793). Nature of the assay: qHTS assay to identify small molecule agonists of the RXR signaling pathway (AID 1159527; calls by dose curve; also: nearly all actives have a fitted effect of over 35% in size). In short, it runs like this:
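16 hr incubation of compound-treated RXR-alpha-UAS-bla HEK 293T cells (2% charcoal-stripped FBS, 37 C) preceded a 2 hr room-temperature LiveBLAzer FRET substrate step and blue/green fluorescence measurement.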
(In general: Quantitative high-throughput screening tests each substance at several concentrations.)

Assay [2] can be described thus: qHTS assay to identify small molecule agonists of the RXR signaling pathway - cell viability counter screen (AID 1159529).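 Also: HEK 293T cells carrying an RXR-alpha UAS beta-lactamase reporter; series mostly up to about 77 µM; nearly all actives have a fitted effect of over 50% in size.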 In short, it runs like this: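 In this parallel viability measure, GeneBLAzer RXR-alpha HEK 293T cells (2% charcoal-stripped FBS) were given a 5 hr preincubation, treated with compounds 16 hr at 37 C, and read by CellTiter-Glo luminescence.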

Assay [3] is described as follows: qHTS assay to identify small molecule antagonists of the retinoid acid receptor (RAR) signaling pathway - cell viability counter screen (AID 1159551). Also: nearly all actives have a fitted effect of over 35% in size. In short, it runs like this:
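Cytotoxicity counter screen: ATP content quantified by CellTiter-Glo luminescence in C3RL4 cells treated 6 hr at 37 C with compound and retinol (1 uM final). Cells plated at 1,000/well and cultured overnight before dosing.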

Assay [4] in a line: qHTS assay to identify small molecule antagonists of the retinoic acid receptor (RAR) signaling pathway (AID 1159552; also: nearly all actives have a fitted effect of over 50% in size). In short, it runs like this: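 C3RL4 RARE-luc cells, overnight plating; retinol 1 uM final added right after compound; 6 hr 37 C; luciferase read at 30 min RT.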
A short description of assay [5]: qHTS assay to identify small molecule agonists of the retinoic acid receptor (RAR) signaling pathway (AID 1159553). Also: potency is read from the fitted curve at half-maximal effect. In short, it runs like this:
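Luminescence was measured 30 min after luciferase reagent addition at room temperature. Before that, C3RL4 reporter cells (1,000 per well, plated overnight) were treated with compound for 6 hr at 37 C and 5% CO2.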

A short description of assay [6]: qHTS assay to identify small molecule antagonists of the estrogen related receptor (ERR) signaling pathway from Tox21 library - cell viability counter screen (AID 1224834). Also: nearly all actives have a fitted effect of over 30% in size. In short, it runs like this: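 CellTiter-Fluor fluorescence, read after 30 min at 37 C, measures viability of ERR cells. Cells plated at 2,000/well and incubated 6 h before pin-tool compound addition, then exposed 17.5 hours at 37 C.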

Assay [7] deals with Luciferin 4-monooxygenase (Photinus pyralis) (UniProt P08659). Nature of the assay: qHTS assay to identify small molecule inhibitors of firefly luciferase (AID 1224835). Also: nearly all actives have a fitted effect of over 25% in size. Also: potency is read from the fitted curve at half-maximal effect. In short, it runs like this: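 Biochemical qHTS: compounds run as interplate titrations against purified firefly enzyme, with D-luciferin and ATP each at its KM concentration. Light output recorded by CCD imaging.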
Sequence of Luciferin 4-monooxygenase (Photinus pyralis) (P08659 whole entry, looked up): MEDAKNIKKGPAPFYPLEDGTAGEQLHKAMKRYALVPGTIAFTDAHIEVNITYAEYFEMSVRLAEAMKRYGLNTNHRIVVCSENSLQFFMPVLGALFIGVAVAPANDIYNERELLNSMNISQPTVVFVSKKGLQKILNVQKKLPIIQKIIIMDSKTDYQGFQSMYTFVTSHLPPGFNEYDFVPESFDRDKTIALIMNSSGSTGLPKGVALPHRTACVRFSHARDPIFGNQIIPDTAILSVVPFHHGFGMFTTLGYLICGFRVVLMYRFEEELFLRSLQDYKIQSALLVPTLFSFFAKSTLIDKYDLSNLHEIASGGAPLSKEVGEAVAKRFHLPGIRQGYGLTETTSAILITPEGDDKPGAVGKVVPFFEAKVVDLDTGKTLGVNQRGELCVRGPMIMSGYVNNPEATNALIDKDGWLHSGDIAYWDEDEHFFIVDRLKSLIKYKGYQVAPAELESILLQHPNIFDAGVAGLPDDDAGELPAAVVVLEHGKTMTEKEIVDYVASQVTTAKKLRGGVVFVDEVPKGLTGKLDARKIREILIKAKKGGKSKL

Assay [8] in a line: qHTS assay to identify small molecule agonists of the constitutive androstane receptor (CAR) signaling pathway - cell viability counter screen (AID 1224836). Also: series mostly up to about 92 µM; nearly all actives have a fitted effect of over 45% in size. In short, it runs like this: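 Using CellTiter-Fluor, viability of HepG2 cells harbouring hCAR and CYP2B6-2.2kb was measured following 23 h incubation with a 15-concentration compound series plus PK11195 (0.75 uM final).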

Assay [9] in a line: qHTS assay to identify small molecule antagonists of the constitutive androstane receptor (CAR) signaling pathway - cell viability counter screen (AID 1224837). Also: series mostly up to about 92 µM; nearly all actives have a fitted effect of over 45% in size. In short, it runs like this: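 Cytotoxicity counter-screen: CellTiter-Fluor fluorescence after 23 h compound exposure (15-point qHTS) in double-stable HepG2-CYP2B6-hCAR cells, with 50 nM CITCO added.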
The target of assay [10] is Nuclear receptor subfamily 1 group I member 3 (Homo sapiens) (UniProt Q14994). Nature of the assay: qHTS assay to identify small molecule antagonists of the constitutive androstane receptor (CAR) signaling pathway (AID 1224838).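 Also: HepG2 cells stably expressing hCAR with CYP2B6 luciferase reporter stimulated by CITCO; nearly all actives have a fitted effect of over 40% in size.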 In short, it runs like this:
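Antagonism measured as luciferase signal (ONE-Glo, 30 min, room temperature) in CAR-stimulated cells: HepG2-CYP2B6-hCAR double-stable line exposed 24 hr at 37 C to compound in a 15-point series plus 50 nM CITCO.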

For assay [11] the target is unchanged. Nature of the assay: qHTS assay to identify small molecule agonists of the constitutive androstane receptor (CAR) signaling pathway (AID 1224839). Also: nearly all actives have a fitted effect of over 15% in size. Also: potency is read from the fitted curve at half-maximal effect. In short, it runs like this:
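Double-stable HepG2 cells (hCAR, CYP2B6-2.2kb) seeded 4 h before compound addition. Exposure 24 h with 0.75 uM PK11195 final. Luciferase detected by ONE-Glo.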

Assay [12] in a line: qHTS assay to identify small molecule antagonists of the estrogen related receptor signaling pathway with the pleiotropic PPARgamma coactivator (PGC) from Tox21 10K library - cell viability counter screen (AID 1224840; active = well fitted cell-killing curve with a large enough effect in the repeat runs, not every such curve was filed as active; also: nearly all actives have a fitted effect of over 40% in size). In short, it runs like this: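 Counter-screen for cytotoxicity: after 17.5 h compound exposure at 37 C, CellTiter-Fluor reagent added to PGC/ERR cells for 30 min and fluorescence read. Cells were seeded at 2,000 per well 6 h before dosing.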

Assay [13] is described as follows: qHTS assay to identify small molecule antagonists of the estrogen related receptor signaling pathway with the pleiotropic PPARgamma coactivator (PGC) from Tox21 10K library (AID 1224841; call rule not given here; also: series mostly up to about 92 µM; actives are mostly falling curves and most rising ones were filed inactive; nearly all actives have a fitted effect of over 50% in size). In short, it runs like this: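 Luminescence (One-Glo, 30 min at room temperature) after 18 h compound treatment at 37 C of PGC/ERR reporter cells plated at 2,000 cells/well and settled 6 h beforehand.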

Assay [14] can be described thus: qHTS assay to identify small molecule agonists of the estrogen related receptor signaling pathway with the pleiotropic PPARgamma coactivator (PGC) from Tox21 10K library (AID 1224842). Also: nearly all actives have a fitted effect of over 15% in size. In short, it runs like this: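 PGC/ERR reporter cell line, 2,000 cells per well, incubated 6 h at 37 C before 23 nL compound in DMSO was added. After 18 h at 37 C, One-Glo luminescence read following 30 min at room temperature.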

Assay [15] is described as follows: qHTS assay to identify small molecule antagonists of the estrogen related receptor (ERR) signaling pathway - cell viability counter screen (AID 1224818). Also: series mostly up to about 46 µM. In short, it runs like this:
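Cytotoxicity counter screen: fluorescence from CellTiter-Fluor, added after 17.5 h compound exposure at 37 C and read 30 min later. ERR cell line seeded at 2,000 cells/well, preincubated 6 h before dosing.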

Assay [16] in a line: qHTS assay to identify small molecule antagonists of the estrogen related receptor signaling pathway with the pleiotropic PPARgamma coactivator (PGC) cell viability counter screen (AID 1224822; also: series mostly up to about 46 µM). In short, it runs like this:
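Viability counter-screen read by fluorescence intensity after 30 min with CellTiter-Fluor at 37 C; PGC/ERR reporter cells were exposed to compounds for 17.5 h at 37 C following a 6 h preincubation.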

Molecules are shown by their SMILES. Values joined by “and” are separate entries in the source; they are usually repeats but may differ in a detail not shown here. Equal values may be shown once. Inconclusive results are not listed. Active and inactive are the calls of the source. Unless noted, calls follow the shape of the dose curve; as a rule, active = well fitted curve in the direction sought with a large enough effect in the repeat runs; inconclusive = weak or mixed curves; inactive = no such curve, though single readings can be large; an effect the other way counts as inactive or inconclusive.

Sequence of Retinoic acid receptor RXR-alpha (Homo sapiens) (P19793 whole entry, looked up): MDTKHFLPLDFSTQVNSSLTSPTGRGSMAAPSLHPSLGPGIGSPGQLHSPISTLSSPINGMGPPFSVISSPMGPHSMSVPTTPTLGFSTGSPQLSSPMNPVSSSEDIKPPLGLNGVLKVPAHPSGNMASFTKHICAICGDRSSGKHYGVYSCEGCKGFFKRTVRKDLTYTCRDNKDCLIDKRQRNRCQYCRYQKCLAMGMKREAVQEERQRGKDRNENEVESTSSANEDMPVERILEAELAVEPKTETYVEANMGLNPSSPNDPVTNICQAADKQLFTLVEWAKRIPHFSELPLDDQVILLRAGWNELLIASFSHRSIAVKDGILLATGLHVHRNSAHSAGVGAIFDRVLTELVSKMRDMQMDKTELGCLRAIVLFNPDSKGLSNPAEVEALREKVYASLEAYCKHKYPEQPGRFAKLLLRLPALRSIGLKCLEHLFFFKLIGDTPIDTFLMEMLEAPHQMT
Sequence of Nuclear receptor subfamily 1 group I member 3 (Homo sapiens) (Q14994 whole entry, looked up): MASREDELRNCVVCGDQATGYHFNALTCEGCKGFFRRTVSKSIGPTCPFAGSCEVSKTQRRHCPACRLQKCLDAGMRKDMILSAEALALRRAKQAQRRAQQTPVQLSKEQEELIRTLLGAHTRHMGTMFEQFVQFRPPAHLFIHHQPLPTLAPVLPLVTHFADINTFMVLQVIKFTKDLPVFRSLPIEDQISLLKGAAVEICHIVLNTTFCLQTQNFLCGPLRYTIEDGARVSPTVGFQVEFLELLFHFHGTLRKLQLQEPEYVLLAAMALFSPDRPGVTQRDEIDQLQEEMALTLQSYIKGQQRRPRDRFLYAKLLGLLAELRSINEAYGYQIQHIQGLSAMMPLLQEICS

As to `Nc1ccccc1S(=O)(=O)O`, the Potency entry in [1], in assay [2], in assay [4], in assay [5], in assay [6] and in assay [7] was “inactive” throughout. The Potency result in assay [8], in assay [9], in assay [10], in [11], in assay [12] and in [13] was “inactive” each time. Besides, the compound was called inactive in [3] and in assay [14].

Turning to `CC(NC(CCc1ccccc1)C(=O)O)C(=O)N1C(=O)N(C)CC1C(=O)O` (stereo not given), the Potency result in [1], in [2], in assay [4], in assay [5], in [6] and in assay [7] was “inactive” throughout. The Potency result in assay [8], in assay [9], in assay [10], in assay [11], in assay [12] and in [13] was “inactive” throughout. The compound was called inactive in assay [3] and in [14].

Take `CC(=O)CC(C)C`: the Potency result in [1], in assay [2], in assay [4], in assay [5], in assay [6] and in assay [7] was “inactive” in each case. The Potency entry in assay [8], in assay [9], in assay [10], in assay [11], in assay [12] and in [13] was “inactive” throughout. Besides, the result in [3] and in assay [14] was inactive.

Consider `O=C1CCCCCCCCCCCN1`, for which the Potency entry in assay [1], in [2], in [4], in assay [5], in assay [6] and in [7] was “inactive” throughout. The Potency result in assay [8], in [9], in assay [10] and in assay [12] was “inactive” throughout. Also, the outcome in [3] was inactive.

Consider `CCC=O`, for which the Potency result in assay [1], in [2], in [4], in [5], in assay [6] and in [7] was “inactive” in each case. Further, the Potency entry in assay [8], in [9], in assay [10], in assay [11], in assay [12] and in assay [13] was “inactive” throughout. The call in assay [3] and in assay [14] was inactive.

As for `O=c1cc(CO)occ1O`, the Potency entry in assay [1], in [2], in [4], in [5], in assay [6] and in [7] was “inactive” in each case. Besides, the Potency entry in [8], in assay [9], in assay [10], in assay [11], in assay [12] and in assay [13] was “inactive” each time. Moreover, the result in assay [3] and in assay [14] was inactive.

On to `O=C1OC(=O)C2CCCCC12` (stereo not given), for which the Potency entry in [1], in assay [2], in assay [4], in [5], in assay [6] and in assay [7] was “inactive” throughout. The Potency result in assay [8], in assay [9], in assay [10], in assay [11], in assay [12] and in assay [13] was “inactive” throughout. Further, the compound was classed as inactive in [3] and in assay [14].

Consider `CN1CC(=O)NC1=N`, for which the Potency result in assay [1], in [2], in [4], in [5], in [6] and in assay [7] was “inactive” in each case. The Potency result in [8], in assay [9], in assay [10], in assay [11], in assay [12] and in [13] was “inactive” each time. In addition, the compound was classed as inactive in [3] and in assay [14].

Consider `CCOC(=O)[C@H](CCc1ccccc1)N[C@@H](C)C(=O)N1[C@H](C(=O)O)C[C@@H]2CCC[C@@H]21`, for which the Potency entry in assay [1], in [2], in [4], in assay [5], in [6] and in assay [7] was “inactive” throughout. Further, the Potency entry in assay [8], in [9], in assay [10], in assay [11], in [12] and in [13] was “inactive” throughout. The result in assay [3] and in assay [14] was inactive.

Regarding `O=c1cc(-c2ccccc2)oc2ccccc12`, the Potency result in assay [2], in assay [4], in assay [6], in assay [8], in assay [9] and in assay [12] was “inactive” throughout. Moreover, the compound was classed as inactive in [3], in [15] and in assay [16]. Moreover, the Potency is 3.44 µM (active) and 858 nM (active) in assay [5]; 7.97 µM (active) and 12.6 µM (active) in assay [7]; 27.3 µM (active) and 21.6 µM (active) in assay [11].

Source of the values: PubChem BioAssay (Tox21).
